Where “and” joins values, the source holds several entries; their conditions need not be identical. Identical values can stand only once. In all, about 5,500 compounds went through this assay and about 2,000 (36%) were called active. Another 18% or so got no clear call; they are omitted. No stated cut-off is given here; in the data, active means normalized growth mostly below about 0.91 (no sharp cut-off); inconclusive means no clear call, values can overlap the other calls; inactive means mostly above about 0.92. Some of the results follow.
Assay: chemical genetic growth profiling, strain panel (AID 1159580);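 further: tested at 20 µM; growth read once vehicle control cultures reached saturation at 30 °C; 1 = growth at the plate median or of vehicle wells; lower values mean less growth of the strain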
Details: growth OD

Measured: normalized growth

O=c1n(CCCN2CCN(c3cccc(Cl)c3)CC2)nc2ccccn12
inactive: S. cerevisiae deletion strains, locus YJR066W, strain TOR1, active compounds read low 0.943 | S. cerevisiae deletion strains, locus YJR075W, strain HOC1, active compounds read low 0.94 and 0.981 | S. cerevisiae deletion strains, locus YKL009W, strain mrt4, active compounds read low 0.967 | S. cerevisiae deletion strains, locus YKL068W, active compounds read low 0.989 | S. cerevisiae deletion strains, locus YKL085W, strain MDH1 (second series), active compounds read low 0.992 | S. cerevisiae deletion strains, locus YKL085W, strain MDH1, active compounds read low 0.992 | S. cerevisiae deletion strains, locus YKL160W, strain elf1, active compounds read low 0.986 | S. cerevisiae deletion strains, locus YKL190W, strain CNB1, active compounds read low 0.986 | S. cerevisiae deletion strains, locus YKR001C, strain vps1, active compounds read low 0.972 | S. cerevisiae deletion strains, locus YKR026C, strain gcn3, active compounds read low 0.984 | S. cerevisiae deletion strains, locus YKR091W, strain srl3, active compounds read low 0.993 | S. cerevisiae deletion strains, locus YLL001W, strain dnm1, active compounds read low 0.986 | S. cerevisiae deletion strains, locus YLL026W, active compounds read low 0.986 | S. cerevisiae deletion strains, locus YLL041C, strain sdh2, active compounds read low 0.994 | S. cerevisiae deletion strains, locus YLR027C, strain aat2, active compounds read low 0.979 | S. cerevisiae deletion strains, locus YLR039C, strain RIC1, active compounds read low 0.975 | S. cerevisiae deletion strains, locus YLR058C, strain SHM2, active compounds read low 0.964 | S. cerevisiae deletion strains, locus YLR102C, strain apc9, active compounds read low 0.993 | S. cerevisiae deletion strains, locus YLR113W, strain HOG1, active compounds read low 1 | S. cerevisiae deletion strains, locus YLR221C, strain rsa3, active compounds read low 0.985 | S. cerevisiae deletion strains, locus YLR258W, strain gsy2, active compounds read low 0.99 | S. cerevisiae deletion strains, locus YLR262C, strain YPT6 (second series), active compounds read low 0.965 | S. cerevisiae deletion strains, locus YLR262C, strain YPT6, active compounds read low 0.948 | S. cerevisiae deletion strains, locus YLR268W, strain sec22, active compounds read low 0.98 | S. cerevisiae deletion strains, locus YLR320W, strain mms22, active compounds read low 0.966 | S. cerevisiae deletion strains, locus YLR330W, strain CHS5, active compounds read low 0.989 | S. cerevisiae deletion strains, locus YLR342W, strain FKS1 (second series), active compounds read low 1.04 | S. cerevisiae deletion strains, locus YLR342W, strain FKS1, active compounds read low 0.983 | S. cerevisiae deletion strains, locus YLR357W, strain rsc2, active compounds read low 0.932 | S. cerevisiae deletion strains, locus YLR370C, strain arc18, active compounds read low 0.982 | S. cerevisiae deletion strains, locus YLR371W, strain rom2, active compounds read low 0.994 | S. cerevisiae deletion strains, locus YLR384C, strain iki3, active compounds read low 0.983 | S. cerevisiae deletion strains, locus YLR418C, strain cdc73, active compounds read low 1 | S. cerevisiae deletion strains, locus YML016C, strain PPZ1, active compounds read low 0.98 | S. cerevisiae deletion strains, locus YML032C, strain rad52, active compounds read low 0.979 | S. cerevisiae deletion strains, locus YML120C, strain ndi1, active compounds read low 0.977 | S. cerevisiae deletion strains, locus YML124C, strain tub3, active compounds read low 0.989 | S. cerevisiae deletion strains, locus YMR058W, strain fet3, active compounds read low 0.976 | S. cerevisiae deletion strains, locus YMR078C, strain ctf18, active compounds read low 0.995 | S. cerevisiae deletion strains, locus YMR125W, strain sto1, active compounds read low 0.969 | S. cerevisiae deletion strains, locus YMR129W, active compounds read low 0.984 | S. cerevisiae deletion strains, locus YMR205C, strain PFK2, active compounds read low 0.964 | S. cerevisiae deletion strains, locus YMR223W, strain ubp8, active compounds read low 1.01 | S. cerevisiae deletion strains, locus YMR231W, strain pep5, active compounds read low 0.989 | S. cerevisiae deletion strains, locus YMR263W, strain SAP30, active compounds read low 0.983 | S. cerevisiae deletion strains, locus YMR307W, strain GAS1, active compounds read low 1.08 and 1.01 | S. cerevisiae deletion strains, locus YNL067W, strain RPL9B, active compounds read low 0.969 | S. cerevisiae deletion strains, locus YNL071W, strain lat1, active compounds read low 0.963 | S. cerevisiae deletion strains, locus YNL153C, strain GIM3, active compounds read low 0.945 | S. cerevisiae deletion strains, locus YNL175C, strain NOP13, active compounds read low 0.999 | S. cerevisiae deletion strains, locus YNL183C, strain NPR1, active compounds read low 0.943 | S. cerevisiae deletion strains, locus YNL197C, strain WHI3, active compounds read low 1 | S. cerevisiae deletion strains, locus YNL209W, strain ssb2, active compounds read low 0.989 | S. cerevisiae deletion strains, locus YNL224C, strain SQS1, active compounds read low 0.998 | S. cerevisiae deletion strains, locus YNL233W, strain BNI4, active compounds read low 0.956 | S. cerevisiae deletion strains, locus YNL248C, strain rpa49, active compounds read low 0.976 | S. cerevisiae deletion strains, locus YNL250W, strain rad50, active compounds read low 0.973 | S. cerevisiae deletion strains, locus YNL271C, strain bni1, active compounds read low 0.986 | S. cerevisiae deletion strains, locus YNL298W, strain CLA4, active compounds read low 0.999 | S. cerevisiae deletion strains, locus YNL307C, strain MCK1, active compounds read low 0.993 | S. cerevisiae deletion strains, locus YNL322C, strain KRE1 (second series), active compounds read low 0.964 | S. cerevisiae deletion strains, locus YNL322C, strain KRE1, active compounds read low 0.997 | S. cerevisiae deletion strains, locus YNR049C, strain mso1, active compounds read low 0.979 | S. cerevisiae deletion strains, locus YNR052C, strain pop2, active compounds read low 0.992 | S. cerevisiae deletion strains, locus YOL006C, strain TOP1, active compounds read low 0.781 | S. cerevisiae deletion strains, locus YOL012C, strain htz1 1.02 | S. cerevisiae deletion strains, locus YOL147C, strain pex11, active compounds read low 0.992 | S. cerevisiae deletion strains, locus YOR001W, strain rrp6, active compounds read low 0.991 | S. cerevisiae deletion strains, locus YOR061W, strain CKA2, active compounds read low 0.965 | S. cerevisiae deletion strains, locus YOR069W, strain VPS5, active compounds read low 0.987 | S. cerevisiae deletion strains, locus YOR070C, strain gyp1, active compounds read low 0.974 | S. cerevisiae deletion strains, locus YOR080W, strain dia2, active compounds read low 0.975 | S. cerevisiae deletion strains, locus YOR083W, strain WHI5 (second series), active compounds read low 1.02 | S. cerevisiae deletion strains, locus YOR083W, strain WHI5, active compounds read low 0.984 | S. cerevisiae deletion strains, locus YOR106W, strain vam3, active compounds read low 0.977 | S. cerevisiae deletion strains, locus YOR136W, strain idh2, active compounds read low 0.983 | S. cerevisiae deletion strains, locus YOR144C, strain elg1, active compounds read low 0.996 | S. cerevisiae deletion strains, locus YOR184W, strain ser1, active compounds read low 0.992 | S. cerevisiae deletion strains, locus YOR231W, strain MKK1, active compounds read low 1 | S. cerevisiae deletion strains, locus YOR265W, strain rbl2, active compounds read low 0.969 | S. cerevisiae deletion strains, locus YOR270C, strain vph1, active compounds read low 0.902 | S. cerevisiae deletion strains, locus YOR290C, strain snf2, active compounds read low 0.939 | S. cerevisiae deletion strains, locus YOR316C, strain cot1, active compounds read low 0.99 | S. cerevisiae deletion strains, locus YPL051W, strain arl3, active compounds read low 0.982 | S. cerevisiae deletion strains, locus YPL078C, strain atp4, active compounds read low 0.975 | S. cerevisiae deletion strains, locus YPL106C, strain sse1, active compounds read low 0.971 | S. cerevisiae deletion strains, locus YPL240C, strain hsp82, active compounds read low 0.984 | S. cerevisiae deletion strains, locus YPL241C, strain CIN2, active compounds read low 0.997 | S. cerevisiae deletion strains, locus YPL256C, strain CLN2, active compounds read low 1.01 | S. cerevisiae deletion strains, locus YPR119W, strain clb2, active compounds read low 0.99 | S. cerevisiae deletion strains, locus YPR141C, strain kar3, active compounds read low 0.984 | S. cerevisiae deletion strains, locus YPR163C, strain tif3, active compounds read low 0.991 | S. cerevisiae deletion strains, locus YPR167C, strain met16, active compounds read low 1 | S. cerevisiae deletion strains, strain wtn01, active compounds read low 1.03 | S. cerevisiae strains, strain wild type, active compounds read low 0.979
